# Data: PubChem BioAssay (NCATS)
# “And” between values parts separate entries of the source, which are not always exact repeats. Equal values may be shown once. Records with an inconclusive call do not appear. The source made the active and inactive calls. Unless noted, no rule for the calls is given here.
# Key:
# [1] = qHTS profiling of the MIPE4 collection as inhibitors of Plasmodium falciparum (3D7) proliferation (AID 743344);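 also: scaled between DMSO vehicle wells and 0.29 µM artemisinin as full inhibition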; conditions: P. falciparum 3D7 in erythrocytes, SYBR Green DNA fluorescence, 72 h; at 28.5 µM unless noted
# Summary of the method: (§1)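 Erythrocytes infected with P. falciparum (0.3% parasitemia, 2.5% hematocrit) incubated with compounds 72 h at 37 C, 5% CO2. Lysis with saponin/Triton buffer containing SYBR Green I, overnight at room temperature in the dark; DNA fluorescence (485/535 nm) normalised to 0.29 uM artemisinin and DMSO.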
# [2] = qHTS profiling of the MIPE4 collection as inhibitors of Plasmodium falciparum (DD2) proliferation (AID 743345); conditions: P. falciparum Dd2 in erythrocytes, SYBR Green DNA, 72 h; at 28.5 µM unless noted
# Summary of the method: as §1
# [3] = qHTS profiling of the MIPE4 collection as inhibitors of Plasmodium falciparum (DD2) proliferation (Rep 2) (AID 743346); conditions: P. falciparum Dd2 in erythrocytes, SYBR Green DNA, 72 h; at 28.5 µM unless noted
# Summary of the method: as §1
# [4] = qHTS profiling of the MIPE4 collection as inhibitors of Plasmodium falciparum (HB3) proliferation (AID 743347);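 also: plate controls were DMSO vehicle wells for no effect and artemisinin wells for full effect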; conditions: P. falciparum HB3 in erythrocytes, SYBR Green DNA, 72 h; at 28.5 µM unless noted
# Summary of the method: as §1
# [5] = High-throughput drug toxicity screening in the BPDCN cell line Cal-1 (AID 1224825); conditions: Cal-1 BPDCN cell viability, qHTS; at 45.8 µM (top of the series) unless noted
# Summary of the method: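 Exponentially growing Cal-1 cells, 500 per well in phenol red-free RPMI with 10% FBS, were exposed to compounds for 48 h at 37 °C, 5% CO2. Viability was read by CellTiter-Glo luminescence and normalised to DMSO (100%) and 9.2 uM bortezomib (0%).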
# [6] = qHTS assay for measurement of the activity of small molecule inhibitors on Zika virus induced Caspase-3 activity in human iPSC derived neural progenitor cells (hNPCs) (AID 1224857; active = well fitted curve in the direction sought with a large enough effect; an effect the other way counts as inactive or inconclusive; also: % of control where 0% means no effect; nearly all actives have a fitted effect of over 65% in size); conditions: hNPCs ZIKV-induced caspase-3/7, Caspase-Glo luminescence, 6 h; series mostly up to 45.7 µM
# Summary of the method: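 Values are percent inhibition of virus-induced caspase-3/7 signal, scaled between uninfected cells and ZIKV-infected cells. Infection used 2 FFU/cell for 6 h after 1 h compound exposure.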
# [7] = qHTS profiling for inhibitors of Plasmodium falciparum (3D7) proliferation (AID 743322);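 also: infected erythrocytes exposed to compound for 72 h before lysis; 100% = DMSO vehicle wells and 0% = 0.29 µM artemisinin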; conditions: P. falciparum 3D7 proliferation; at 28.7 µM (top of the series)
# Summary of the method: as §1
# [8] = qHTS profiling for inhibitors of Plasmodium falciparum (DD2) proliferation (AID 743323); conditions: lower = more inhibition; at 28.7 µM (top of the series)
# Summary of the method: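 Parasite DNA quantified by SYBR Green fluorescence (ex 485, em 535 nm) after saponin/Triton lysis and overnight dark incubation. Cultures: 0.3% parasitemia, 2.5% hematocrit, 72 h, 37 C; data scaled between DMSO and 0.29 uM artemisinin.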
# [9] = qHTS profiling for inhibitors of Plasmodium falciparum (HB3) proliferation (AID 743324; active = well fitted curve in the direction sought with a large enough effect; an effect the other way counts as inactive or inconclusive;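 also: 100% = DMSO vehicle wells and 0% = artemisinin-treated control wells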); conditions: Plasmodium falciparum HB3 blood-stage proliferation; at 28.7 µM (top of the series)
# Summary of the method: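 P. falciparum HB3 grown in erythrocytes (0.3% parasitemia, 2.5% hematocrit final) with compound for 72 h at 37 C, 5% CO2. Parasite DNA detected by SYBR Green after saponin/triton lysis overnight; normalized to 0.29 uM artemisinin and DMSO.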
Compound,"parasite growth, % of DMSO control [1]","parasite growth remaining, % of DMSO control (lower = more inhibition) [2]","parasite growth, % of control (lower = inhibition) [3]","growth, % of control [4]",viability (% of control) [5],Potency [6],remaining parasite growth % (stronger effect = lower value) [7],"activity, percent of control [8]","remaining proliferation (% of control), lower = more inhibition [9]"
Cc1ccc(CN2CCNCC2)cc1NC(=O)CNc1ccc(F)c(F)c1,55.3%,103%,63%,60.8%,103%,inactive,,,
C=CC(=O)Nc1cc2c(Nc3ccc(F)c(Cl)c3)ncnc2cc1C#CC(C)(C)N1CCN(C)CC1,,8.69%,18%,4.67%,1.87%,inactive,-1.21%,-0.164%,-0.161%
O=C(O)CO.[NH2-].[NH2-].[Pt+2],92.3%,95.3%,83.9%,94.7%,100%,inactive,,,
COC(=O)C1=C(C)NC(C)=C(C(=O)OCCN2CCN(C(c3ccccc3)c3ccccc3)CC2)C1c1cccc([N+](=O)[O-])c1 (stereo not drawn),,45.6%,43.1%,18.9%,108%,inactive,,,
CC1(C)O[C@@H]2C[C@@H]3[C@H]4C[C@@H](F)C5=CC(=O)C=C[C@]5(C)[C@@]4(F)[C@@H](O)C[C@]3(C)[C@]2(C(=O)CO)O1,53.6%,97%,53.7%,,54.5%,inactive,,,
Cc1cc(Nc2nc(N[C@@H](C)c3ccc(F)cc3)c(C#N)cc2F)n[nH]1,,7.99%,9.75%,,,inactive,,,
COc1c(OCCCN2CCOCC2)ccc2c3n(c(=NC(=O)c4cnc(N)nc4)nc12)CCN3,7.6% [at 9.64 µM],12% [at 9.64 µM],16.8% [at 9.64 µM],3.45% [at 9.64 µM],,inactive,,,
Nc1cccc(-c2cc3c(Oc4cccc(O)c4)ncnc3[nH]2)c1,,86%,52.9%,43.2%,9.2%,inactive,,,
CCc1c2c(nc3ccc(O)cc13)-c1cc3c(c(=O)n1C2)COC(=O)[C@]3(O)CC,13.6%,12.1%,19.1%,11.3%,5.47%,inactive,,,
COc1cc(C(=O)NS(=O)(=O)c2ccccc2C)ccc1Cc1cn(C)c2ccc(NC(=O)OC3CCCC3)cc12,5.96%,7.78%,16.7%,7.01%,4.45%,inactive,,,
Cc1nc(Nc2n[nH]c3c2CN(C(=O)N[C@H](CN(C)C)c2ccccc2)C3(C)C)c2sccc2n1,,7.44%,9.85%,,1.64%,inactive,,,
CC(C)CC(=O)Nc1n[nH]c2c1CN(C(=O)C1CCN(C)CC1)C2(C)C,,19.3%,34.2%,5.85%,2.15%,inactive,9.49%,13.7%,
Cn1c(CNc2ccc(C(=N)N)cc2)nc2cc(C(=O)N(CCC(=O)O)c3ccccn3)ccc21,98.6% [at 9.64 µM],91.9% [at 9.64 µM],86.3% [at 9.64 µM],87.7% [at 9.64 µM],105% [at 23.2 µM],inactive,,,
CN1CCC(CNc2ccc3ncc(-c4cccc(OC(F)(F)F)c4)n3n2)CC1,5.42%,6.44%,10.4%,8.22%,7.35%,inactive,-1.19%,-0.747%,
COc1ccc(-c2cc3c(C)nc(N)nc3n(C3CCC(OCCO)CC3)c2=O)cn1 (stereo not drawn),,7.58%,7.09%,3.04%,3.91%,inactive,,,
Cc1cc(Nc2cc(CN3CCOCC3)c3nc(C)c(Cc4ccc(Cl)cc4F)n3n2)n[nH]1,6.44%,7.86%,12.5%,5.44%,2.99%,inactive,,,
Cc1[nH]nc2ccc(-c3cncc(OC[C@@H](N)Cc4ccccc4)c3)cc12,19.3%,38%,20.4%,8.27%,3.31%,inactive,30.1%,14.2%,17.9%
CC(C)c1cc(C(=O)N2Cc3ccc(CN4CCN(C)CC4)cc3C2)c(O)cc1O,5.55%,7.69%,9.28%,2.52%,15%,inactive,,,
Cc1cc(N2CCOCC2)cc2[nH]c(-c3c(NC[C@@H](O)c4cccc(Cl)c4)cc[nH]c3=O)nc12,5.92%,15.8%,14%,3.57%,3.1%,inactive,,,
CN(C)Cc1c(C(=O)NCCOc2ccc(C(=O)NO)cc2)oc2ccccc12,,7.04%,7.09%,6.43%,5.5%,inactive,,,
COc1cc2c(Oc3ccc(NC(=O)C4(C(=O)Nc5ccc(F)cc5)CC4)cc3F)ccnc2cc1OCCCN1CCOCC1,,5.88%,20.2%,8.86%,4.49%,inactive,-2.01%,-0.633%,-0.88%
COc1cccc2c(NCc3ccccc3)nc(-n3c(N)nc4ccccc43)nc12,5.92%,5.67%,11.4%,,2.1%,inactive,,,
Cc1c(NC(=O)OC[C@@H]2COCCN2)cn2ncnc(Nc3ccc4c(cnn4Cc4cccc(F)c4)c3)c12,5.88%,11%,24.7%,11.2%,13.9%,inactive,,,
CNC(=O)c1ccc(-c2cnc3ncc(Cc4ccc5ncccc5c4)n3n2)cc1F,19.3%,41.8%,37.1%,10.4%,92.3%,inactive,,,
Cn1c2cc(S(C)=O)sc2c2cnn(Cc3cccc(N)c3)c(=O)c21 (stereo not drawn),190%,102%,77%,367%,100%,inactive,83.6% and 85.6%,95% and 94.7%,53.2% and 65.3%
CCC1=C[C@@H]2CN(C1)Cc1c([nH]c3ccccc13)[C@@](C(=O)OC)(c1cc3c(cc1OC)N(C)[C@@H]1[C@@](O)(C(=O)OC)[C@H](OC(C)=O)[C@]4(CC)C=CCN5CC[C@]31[C@@H]54)C2,5.09%,7.41%,20.6%,8.82%,14.5%,inactive,,,
Nc1ccccc1NC(=O)c1ccc(CNc2nccc(-c3cccnc3)n2)cc1,5.35%,7.08%,7.5%,,5.36%,inactive,-1.31%,0.67%,
COc1cc(C(C)C)c2c(c1)S(=O)(=O)N(COc1cc(=O)n3cccc(OCCN4CCCCC4)c3n1)C2=O,101%,95.7%,114%,107%,10.9%,inactive,105%,94.1%,89.5%
COCCOc1ccc2c(c1)ncn2-c1ccc2cccc(N3CCC(N)CC3)c2n1,5.56%,7.14%,13.1%,4.14%,1.98%,inactive,,,
COc1cc(Nc2ncc(F)c(Nc3ccc4c(n3)N(COP(=O)(O)O)C(=O)C(C)(C)O4)n2)cc(OC)c1OC,19.5%,87.2%,22.9%,,,inactive,,,
